3T3 cytotox = kills NIH 3T3 cells | NIH 3T3 viability, CellTiter-Glo ATP luminescence, 48-72 h | Potency, µM (highest dose often 96.7 µM), without a hit: at the highest dose activity change, negative = cytotoxicity, most hits filed as inhibitors | 4.3% of 94,000 active | AID 1345082; also: nearly all actives have a fitted effect of over 55% in size
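Cytotoxicity was measured by CellTiter-Glo ATP luminescence after 48 or 72 h compound exposure at 37 °C. Mouse NIH 3T3 fibroblasts were seeded at 400 cells/well and dosed by 23 nL pin transfer.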
HEK cytotox = HEK 293 cell cytotoxicity; 6.6% of 94,000 active; HEK 293 viability, ATP luminescence (CellTiter-Glo), 48-72 h; Potency, µM (top dose mostly 115 µM), for the others: at the highest dose activity change, negative = cytotoxicity, actives largely listed as inhibitors; also: nearly all actives have a fitted effect of over 60% in size
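Read-out: CellTiter-Glo ATP luminescence. Cells: HEK 293, 250 cells/well. Exposure: 48 or 72 hr, 37 degree Celsius.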
Luciferase inh = inhibitors of firefly (Photinus pyralis) luciferase; Potency, µM (titrated, usually from 115 µM), most hits filed as inhibitors; P08659; purified P. pyralis luciferase, luminescence, biochemical; AID 1347043; 2.5% of 76,000 active; also: nearly all actives have a fitted effect of over 65% in size
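Purified 10nM P. pyralis luciferase with 10uM D-luciferin and 10uM ATP in 50mM Tris acetate pH 7.5, 10mM Mg acetate, 0.01% Tween-20, 0.05% BSA. qHTS titration; luminescence read by CCD imager.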
NPR1 antag = human Npr1 receptor antagonism; P16066; HEK293 hNpr1 GloSensor cGMP, ANP-stimulated luminescence; Potency, µM (titrated, usually from 46.3 µM), without a hit: at the highest dose activity change, negative = inhibition, most hits filed as inhibitors; 1.6% of 76,000 active; calls by dose curve; also: nearly all actives have a fitted effect of over 60% in size
Target sequence (P16066 whole entry, looked up): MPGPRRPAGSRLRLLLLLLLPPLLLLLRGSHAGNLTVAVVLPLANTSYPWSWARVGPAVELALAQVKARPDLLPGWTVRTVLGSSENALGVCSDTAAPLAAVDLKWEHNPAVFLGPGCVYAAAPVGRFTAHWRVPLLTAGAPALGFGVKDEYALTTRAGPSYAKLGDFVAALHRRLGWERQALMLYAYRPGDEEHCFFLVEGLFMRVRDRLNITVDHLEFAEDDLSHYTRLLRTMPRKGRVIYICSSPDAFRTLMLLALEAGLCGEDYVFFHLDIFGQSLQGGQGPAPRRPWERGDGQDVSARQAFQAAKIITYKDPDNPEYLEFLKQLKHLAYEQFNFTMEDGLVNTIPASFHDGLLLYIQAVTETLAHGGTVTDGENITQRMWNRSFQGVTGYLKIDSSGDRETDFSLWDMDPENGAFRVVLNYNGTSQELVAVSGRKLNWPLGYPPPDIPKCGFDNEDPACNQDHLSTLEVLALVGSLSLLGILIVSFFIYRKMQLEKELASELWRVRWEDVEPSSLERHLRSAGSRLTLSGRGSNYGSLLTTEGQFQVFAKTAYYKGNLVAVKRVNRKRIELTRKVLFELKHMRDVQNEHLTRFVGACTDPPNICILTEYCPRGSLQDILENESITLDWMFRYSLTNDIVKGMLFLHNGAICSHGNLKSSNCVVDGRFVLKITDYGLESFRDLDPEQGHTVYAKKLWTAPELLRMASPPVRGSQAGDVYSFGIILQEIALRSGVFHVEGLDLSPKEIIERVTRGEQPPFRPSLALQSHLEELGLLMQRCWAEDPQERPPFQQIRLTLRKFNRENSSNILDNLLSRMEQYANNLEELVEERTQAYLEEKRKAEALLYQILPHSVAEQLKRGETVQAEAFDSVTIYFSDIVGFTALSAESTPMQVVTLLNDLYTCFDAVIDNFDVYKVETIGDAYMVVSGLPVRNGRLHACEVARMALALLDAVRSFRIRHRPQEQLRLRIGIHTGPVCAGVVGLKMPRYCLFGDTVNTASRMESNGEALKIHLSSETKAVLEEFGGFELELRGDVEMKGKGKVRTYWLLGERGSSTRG
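HEK293 cells stably expressing human Npr1 and cGMP GloSensor pGS-40F, loaded 2 h with 2% GloSensor reagent, given compound 30 min at room temperature. Luminescence read before and 20 min after 0.1 nM hNppA.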
* marks the source's active call; other numbers are inactive results; i = inactive; ? = inconclusive; . = not tested or not shown; [ ] = remark or other dose. Sampled rows, rich in hits. Any-hit rate of the full collection: about 11%. Unless noted, calls follow the shape of the dose curve; as a rule, active = well fitted curve in the direction sought with a large enough effect; inconclusive = small, poorly fitted or top-dose-only effect, or another doubt; inactive = no such curve, though single readings can be large; an effect the other way counts as inactive or inconclusive. % is scaled to controls: 0 for no effect and ±100 for the full control effect; potency is read from the fitted curve at half-maximal effect.

SMILES	3T3 cytotox	HEK cytotox	Luciferase inh	NPR1 antag
CC(C)(C)C(=O)NC1CCCN(c2ccc3nnc(C4CC4)n3n2)C1 (centres undefined)	-5%	i	.	.
COc1ccc(C(=O)N2CCCC(c3nc(CCOCC4CCCC4)no3)C2)cc1F (centres undefined)	?	45µM*	i	?
CCc1nc(-c2ccc(OC3CCN(S(=O)(=O)Cc4ccccc4)C3)cc2)no1 (centres undefined)	?	45µM*	?	?
CC(C)CN(Cc1cccnc1)C1CN(C(=O)CC2CCCCC2)C1	5.6µM*	?	i	-16%
CCC(CC)C(=O)NC[C@@H]1C=C(C)[C@H](Cc2nc3ccccc3n2C)C[C@H]1C(C)C	35µM*	32µM*	i	?
COCCOc1cc(C)c2c(c1C)C[C@H](C(C)C(=O)N1CCSCC1)CC2 (some centres undefined)	?	?	i	?
CN(Cc1cccnc1)c1ccc2ncc(Nc3ccc(F)cc3)n2n1	?	79µM*	i	?
Cc1ccc(NC(=O)N2CCC(CCNC(=O)C3CCCC3)CC2)cc1	-6%	1%	i	-1%
Cc1nccn1CCCC(=O)N[C@@H]1CCOC[C@H]1OCC(=O)O	-14%	-8%	i	0%
O=C(CC[C@@H]1CNC(=O)[C@@H]2C[C@H](NCc3ccccn3)CN12)NCc1ccccc1	56µM*	71µM*	i	0%[70.6 µM]
Cc1ccc(C(=O)N2CCCN(CCn3nc4n(c3=O)CCCC4)CC2)cc1	-16%	2%	.	.
CCOC(=O)c1ccc(NC(=O)N2Cc3[nH]cnc3C[C@H]2c2nc(-c3ccc(C)cc3)no2)cc1	?	?	32µM*	-16%
CNC(=O)c1cc(C)nc2onc(C3CCCN3C(=O)c3ccncc3)c12 (centres undefined)	-22%	-4%	.	.
O=C(c1ccncc1)N1CC2CCC(C1)N2Cc1cccc(-c2ccsc2)c1	-25%	?	.	.
Cc1ccc2oc([C@H]3CCN(Cc4ccc(N(C)C)cc4)C3)nc2c1	?	?	45µM*	-20%[70.6 µM]
Cc1ccc2c(n1)N(C)[C@H](CO)CCN(Cc1ccc(Cl)cc1)C2	?	71µM*	i	-2%[70.6 µM]
CC1=C[C@@H](CNS(C)(=O)=O)[C@H](C(C)C)C[C@H]1Cc1nc2ccc(F)cc2[nH]1	?	89µM*	i	?
CCOc1cccc2c1OC[C@@H]1CN(CCC#N)C(=O)CCN(C(=O)COc3ccccc3)[C@H]21	?	-24%	.	.
COc1ccc2c(c1)O[C@H]1[C@H](CO)CN([S+](=O)([O-])c3cccs3)[C@@H]21	?	50µM*	.	.
CS(=O)(=O)N1CCC(Cc2ccc(C(=O)NCCc3ccccc3)cc2)CC1	?	11µM*	.	.
CCn1ccc(C(=O)N2CC(Oc3ccc(-c4nc(C)no4)cc3)C2)n1	-25%	?	i	0%
NC[C@H]1O[C@H](Cc2cc(-c3cccc(O)c3)on2)CC[C@@H]1O	i	3%[172 µM]	56µM*	2.5µM*
O=C(NCc1ccncc1)c1nc2c(o1)CCN(Cc1nccs1)CC2	-22%[138 µM]	?	i	-16%[70.6 µM]
CCNC(=O)CCc1c(CC)nn(-c2ccccc2)c1Oc1ccccc1F	?	?	i	-1%
Cc1ccccc1C(=O)N1CCC2(CC1)C(=O)N(c1cccc(F)c1)C2c1ccccc1 (centres undefined)	35µM*	25µM*	.	.
SMILES	3T3 cytotox	HEK cytotox	Luciferase inh	NPR1 antag
COCCn1ccc2c(C3=CCOCC3)nc(-c3ccc4cn[nH]c4c3)cc21	?	?	i	-2%[70.6 µM]
COC(=O)c1ccc2nc(C[C@@H]3C[C@@H](C(C)C)[C@H](CNC4CCN(C)CC4)C=C3C)[nH]c2c1	25µM*	22µM*	i	-13%
COc1ccccc1-c1cc(C(=O)Nc2ccc(F)cc2)c2cnn(C)c2n1	-30%	?	.	.
COc1ccc(Cl)cc1NC(=O)c1cc(-c2ccc[nH]2)n[nH]1	?	?	?	-8%
COc1ccc(-c2cc(N3CCCC(NC(=O)c4cc(C)ccc4C)C3)n[nH]2)cc1 (centres undefined)	32µM*	?	i	-19%
COc1ccccc1-c1nnc([C@H]2CCN(CC3CCCCC3)C2)o1	?	?	i	6%[70.6 µM]
CCOC(=O)[C@@H]1CN(C(=O)c2ccccc2OC(F)(F)F)[C@H]2c3ccc(OC)cc3O[C@@H]12	-36%	?	.	.
O=C(NCc1cccc(F)c1)C1CCCCN1Cc1ccc(-c2cccs2)cc1 (centres undefined)	28µM*	20µM*	.	.
COCc1ncc(C)n1C1CCCN(C(=O)c2ccoc2)C1 (centres undefined)	-6%	-9%	.	.
COc1ccc(-c2cnc3[nH]cc(CC(=O)NCCN(C)C)c3c2)cc1	50µM*	100µM*	i	-12%[70.6 µM]
Cc1ccc(NC(=O)N2Cc3[nH]cnc3C[C@H]2c2nc(-c3ccc4ccccc4c3)no2)cc1	?	?	20µM*	-26%
CCCN(C)c1nccnc1OC1CCN(C(=O)c2ccoc2)C1 (centres undefined)	-28%	?	14µM*	-7%
CCn1ccnc1CN(C)Cc1cn(Cc2ccccc2)nc1-c1cc2ccccc2o1	40µM*	45µM*	i	-21%
CCCCCNC(=O)c1cc(-c2ccc(F)cc2)nc2c1cnn2C	-26%	?	.	.
CN1c2cc(C(=O)Nc3cccc(F)c3)ccc2C(=O)N2CCCCC21 (centres undefined)	-22%	?	25µM*	-23%
Oc1ccccc1CN1CCNc2cnc(Oc3ccccc3)cc2C1	?	79µM*	i	?
O=C(CNC(=O)c1cccc(-c2ccsc2)c1)NCC1CC1	-12%[138 µM]	?	.	.
O=C(NCC1CC1)c1ccc2nc(-c3ccncc3)oc2c1	-8%	2%	.	.
COc1ccc(C(=O)Nc2ccc3n(c2=O)C[C@H]2C[C@@H]3CN(S(=O)(=O)c3ccc(OC)cc3)C2)cc1	-21%	?	8.9µM*	-2%
CCC1c2nccn2CCCN1C(=O)CCc1ccc(OC)c(OC)c1 (centres undefined)	i	i	i	-17%
O=C(Nc1ccc(F)c(Cl)c1)c1cnc(-c2ccccc2)nc1-c1ccncc1	25µM*	35µM*	i	?
CCOc1ncccc1C(=O)N1CCc2[nH]nc(-c3cccc(F)c3)c2C1	-29%	-25%	i	-10%
O=C1[C@@H]2C[C@@H](CN2Cc2ccc3c(c2)OCO3)Oc2ccccc2N1CC1CC1	?	?	i	-11%[70.6 µM]
C[S+](=O)([O-])N1CCN(C(=O)c2nc3cccnc3n(CCc3ccccc3)c2=O)CC1	-9%	4%	.	.
O=C(NCC(=O)N1CCC(c2ccccc2)CC1)c1cccc(-c2ccc(C(F)(F)F)cc2)c1	?	10µM*	.	.
COCCN1CCN(C(=O)[C@@H]2Cc3cn(Cc4cc(C)on4)c4cccc(c34)[C@H](CC(C)C)N2)CC1	?	-29%	i	-1%
